# In PubChem BioAssay AID1578 (Sanford-Burnham Center for Chemical Genomics, 2009):
# Hit rate of the full screen: of about 290,000 compounds, about 3,000 (1%) were called active. Cut-off read from the data, not from the text of the source: active = inhibition mostly above about 36% (no sharp cut-off); inactive = mostly below about 34%. Shown is part of a subset that was picked to be rich in actives.
# Assay: NOD1 signaling inhibitors, primary screen, cell-based, luminescence, uHTS (AID 1578);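 note: HEK-293T reporter cells stimulated with the NOD1 agonist gamma-tri-DAP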
# Details: NOD1-driven NF-kB luciferase reporter cells, at 4 µM, hits give high values
row,Compound,inhibition
1,CCCCc1c(C)c(C#N)c2nc3ccccc3n2c1Cl,101% (active)
2,CCOC(=O)c1cnc2ccc(C(=O)OC)cc2c1Nc1ccc(C(=O)O)cc1,-16.9% (inactive)
3,COc1ccc(CN2C(=O)C(C)N(C(=O)c3c(F)cccc3F)c3ccccc32)cc1 (stereo not given),6.5% (inactive)
4,Nc1c(Cl)ncnc1N/N=C/c1ccnc2ccccc12,8.6% (inactive)
5,Cc1cc(OCCCCCn2ccnc2)cc(C)c1Cl,48% (active)
6,Cc1ccc(Cl)cc1NC(=O)C1CCCN(S(=O)(=O)c2c(C)noc2C)C1 (stereo not given),-22.6% (inactive)
7,N#CC(Cc1cccc(CC(C#N)(c2ccccc2)c2ccccc2)c1)(c1ccccc1)c1ccccc1,4.8% (inactive)
8,Cc1ccc2[nH]c(C)c(/C=C/c3cc[n+](C)cc3)c2c1,5.6% (inactive)
9,CCOC(=O)c1[nH]c(C)c(CN(CCc2ccc(OC)c(OC)c2)C(=O)CCCC(=O)O)c1C,-27.8% (inactive)
10,O=C(Cc1ccccc1)Nc1cc2c(cc1Cl)OCCCO2,-59.9% (inactive)
11,COC(=O)c1cccc(NC(=O)/C(=C\c2ccccc2)NC(=O)c2ccccc2Cl)c1,-35.1% (inactive)
12,COc1ccc(CCNc2oc(COc3ccc(F)cc3)nc2C#N)cc1,-48.1% (inactive)
13,Cc1ccc(S(=O)(=O)N2CCCCC2C(=O)N(C)c2ccccc2)cc1 (stereo not given),-15.4% (inactive)
14,Cc1oc(-c2ccccc2Cl)nc1CSCC(=O)O,-4.9% (inactive)
15,Cc1ccc(Nc2nc(-c3ccccc3)cs2)nc1,-37% (inactive)
16,CN(C)c1ccc(/C=C2\SC(=O)N(CCc3nnc(N)s3)C2=O)cc1,68% (active)
17,O=C(CN1CCSc2ccccc21)NCCCc1ccccc1,-29.8% (inactive)
18,CCC(=O)Nc1ccc(Cl)c(NC(=O)c2cccc(OC)c2)c1,-28.2% (inactive)
19,COC(=O)C1=C(C)Nc2c(c(=O)n(C)c(=O)n2C)C1c1ccc(C)cc1 (stereo not given),-27.5% (inactive)
20,Cn1ccnc1SCC(=O)c1ccc([N+](=O)[O-])cc1,-21.2% (inactive)
21,O=C1C2CCCN2C(c2ccc(F)cc2)N1c1cccc(Cl)c1 (stereo not given),-10.3% (inactive)
22,COc1ccc(CCNC(=O)C2CCN(S(=O)(=O)c3ccc(OC)cc3)CC2)cc1,17.9% (inactive)
23,O=C(CSc1nc2ccccc2s1)Nc1ccc2c(c1)OCO2,12.2% (inactive)
24,Cc1cc(NC(=O)CSc2nccn2C)n(-c2ccccc2)n1,-0.5% (inactive)
25,O=C(O)c1ccc(CNCc2cccc(Oc3ccccc3)c2)cc1,-4.9% (inactive)
